Assay results: PubChem BioAssay
Active and inactive are the calls of the source.

What was measured:
Albumin (Bos taurus) = Albumin (Bos taurus) (UniProt P02769); test: bovine serum albumin binders on microarray, profiling panel, artefact control for SMM control protein annotation, biochemical, small-molecule microarray, Alexa647 label, 635/667 nm fluorescence (AID 1118); conditions: BSA-A647 binding, fluorescence 635 nm, higher = more signal;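 note: score merges 667 nm emission intensity and signal-to-noise per printed compound spot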
Sequence of Albumin (Bos taurus) (P02769 whole entry, looked up): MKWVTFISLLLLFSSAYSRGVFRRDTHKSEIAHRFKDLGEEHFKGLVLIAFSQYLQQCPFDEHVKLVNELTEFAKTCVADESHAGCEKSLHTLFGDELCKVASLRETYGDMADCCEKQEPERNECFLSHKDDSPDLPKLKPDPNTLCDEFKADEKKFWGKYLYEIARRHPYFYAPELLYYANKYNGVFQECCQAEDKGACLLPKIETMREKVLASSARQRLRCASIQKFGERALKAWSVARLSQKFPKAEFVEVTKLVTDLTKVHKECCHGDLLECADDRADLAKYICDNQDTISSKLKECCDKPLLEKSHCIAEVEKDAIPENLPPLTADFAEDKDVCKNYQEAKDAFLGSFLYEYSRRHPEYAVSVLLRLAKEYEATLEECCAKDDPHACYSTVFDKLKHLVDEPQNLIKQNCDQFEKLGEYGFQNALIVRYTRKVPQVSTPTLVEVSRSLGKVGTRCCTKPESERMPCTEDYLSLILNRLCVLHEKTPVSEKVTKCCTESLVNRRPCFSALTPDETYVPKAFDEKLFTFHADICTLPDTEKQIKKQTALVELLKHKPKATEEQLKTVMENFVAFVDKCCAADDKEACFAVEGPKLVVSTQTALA

[1] = small-molecule microarray binders of probe aXIP, primary screen, biochemical, NeuroSMM set, 635/667 nm fluorescence (AID 1119); conditions: higher = more signal, called active from +8 up or from −8 down;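 note: probe is the protein aXip251-270 applied at 1 µg/mL to compound-printed slides; binding of probe to printed compounds measured as 667 nm fluorescence plus signal to noise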
[2] = small-molecule binders of probe aNOTCH3, primary screen, biochemical, small-molecule microarray, 635/667 nm fluorescence (AID 1120); conditions: higher = more signal;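 note: probe is a biotin-tagged antibody raised against NOTCH3 rather than NOTCH3 protein; score merges spot fluorescence near 667 nm with spot signal to noise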
[3] = small-molecule binders of probe aNOTCH2, primary screen, biochemical, small-molecule microarray, 635/667 nm fluorescence (AID 1121); conditions: higher = more signal;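 note: score merges feature fluorescence read at 667 nm with its signal to noise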
[4] = molecular target: Carbonic anhydrase 2 (Homo sapiens) (UniProt P00918); test: CAII small-molecule binders, profiling panel, biochemical, small-molecule microarray, Alexa647-labelled CAII (AID 1122); conditions: CAII-A647 binding fluorescence, higher = more signal
[5] = COS7 lysate on small-molecule microarray, probe aHis, 635 nm (AID 1123); conditions: COS7 cell lysate, fluorescence, higher = more signal;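 note: z-score combines 667nm fluorescence intensity with signal-to-noise per printed compound spot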
[6] = compound binding in COS7 lysate, probe aLAP1, primary screen, cell lysate, small-molecule microarray (AID 1124); conditions: probe aLAP1, fluorescence, higher = more signal;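 note: lysate comes from COS7 cells expressing LAP1 and is applied at 0.3 µg/mL; score merges spot fluorescence near 667 nm with signal-to-noise over triplicate slides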
Sam68 (KHDRBS1) = test: Sam68 small-molecule binders, primary screen, biochemical, small-molecule microarray, 635 nm fluorescence (AID 1125); conditions: small-molecule microarray binding, higher = more signal;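 note: score merges 667 nm channel intensity with signal to noise over triplicate slides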
[7] = tested on: Chordin-like protein 2 (CHRDL2); test: CHRDL2 small-molecule binders, primary screen, biochemical, small-molecule microarray, 635 nm fluorescence (AID 1126); conditions: small-molecule microarray binding, fluorescence 635 nm; higher = more signal;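 note: printed compound slides probed with Chrdl2 protein at 4 µg/mL for 1 h at 4 C; score merges 667 nm emission intensity with signal to noise over three replicate slides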
[8] = molecular target: Concanavalin-A (Canavalia ensiformis) (UniProt P02866); test: ConA small-molecule binders, primary screen, artefact control for SMM control protein annotation, biochemical, small-molecule microarray, Alexa647 label, 635 nm (AID 1127); conditions: ConA-A647 binding fluorescence, higher = more signal;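 note: z combines 667 nm emission intensity with signal-to-noise across three replicate slides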
Sequence of Concanavalin-A (Canavalia ensiformis) (P02866 whole entry, looked up): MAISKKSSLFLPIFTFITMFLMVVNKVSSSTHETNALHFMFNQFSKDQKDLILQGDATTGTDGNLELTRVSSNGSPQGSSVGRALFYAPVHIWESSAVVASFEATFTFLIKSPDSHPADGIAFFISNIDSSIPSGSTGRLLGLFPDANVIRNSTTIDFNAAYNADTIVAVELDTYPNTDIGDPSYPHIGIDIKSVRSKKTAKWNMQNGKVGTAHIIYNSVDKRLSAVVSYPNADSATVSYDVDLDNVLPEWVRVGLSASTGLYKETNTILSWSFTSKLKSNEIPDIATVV

[9] = anti-His antibody binders, primary screen, artefact control for SMM control protein annotation, biochemical, small-molecule microarray, 635 nm fluorescence (AID 1128); conditions: anti-His Alexa647 antibody binding, higher = more signal;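 note: score merges feature fluorescence with signal-to-noise for each printed compound spot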
[10] = tested on: Human papillomavirus type 1a E7 protein (residues 1-88); test: HPV1a E7 small-molecule binders, primary screen, biochemical, small-molecule microarray, residues 1-88, 635 nm (AID 1129); conditions: small-molecule microarray binding, fluorescence 635 nm; higher = more signal
[11] = molecular target: Focal adhesion kinase 1 (Homo sapiens) (UniProt Q05397); test: small-molecule microarray binders of FAK, primary screen, biochemical, 635/667 nm fluorescence, BSA, DTT (AID 1130); conditions: PTK2 binding, 635 nm fluorescence, higher = more signal;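 note: composite of spot emission at 667 nm and signal to noise over triplicate slides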
Sequence of Focal adhesion kinase 1 (Homo sapiens) (Q05397 whole entry, looked up): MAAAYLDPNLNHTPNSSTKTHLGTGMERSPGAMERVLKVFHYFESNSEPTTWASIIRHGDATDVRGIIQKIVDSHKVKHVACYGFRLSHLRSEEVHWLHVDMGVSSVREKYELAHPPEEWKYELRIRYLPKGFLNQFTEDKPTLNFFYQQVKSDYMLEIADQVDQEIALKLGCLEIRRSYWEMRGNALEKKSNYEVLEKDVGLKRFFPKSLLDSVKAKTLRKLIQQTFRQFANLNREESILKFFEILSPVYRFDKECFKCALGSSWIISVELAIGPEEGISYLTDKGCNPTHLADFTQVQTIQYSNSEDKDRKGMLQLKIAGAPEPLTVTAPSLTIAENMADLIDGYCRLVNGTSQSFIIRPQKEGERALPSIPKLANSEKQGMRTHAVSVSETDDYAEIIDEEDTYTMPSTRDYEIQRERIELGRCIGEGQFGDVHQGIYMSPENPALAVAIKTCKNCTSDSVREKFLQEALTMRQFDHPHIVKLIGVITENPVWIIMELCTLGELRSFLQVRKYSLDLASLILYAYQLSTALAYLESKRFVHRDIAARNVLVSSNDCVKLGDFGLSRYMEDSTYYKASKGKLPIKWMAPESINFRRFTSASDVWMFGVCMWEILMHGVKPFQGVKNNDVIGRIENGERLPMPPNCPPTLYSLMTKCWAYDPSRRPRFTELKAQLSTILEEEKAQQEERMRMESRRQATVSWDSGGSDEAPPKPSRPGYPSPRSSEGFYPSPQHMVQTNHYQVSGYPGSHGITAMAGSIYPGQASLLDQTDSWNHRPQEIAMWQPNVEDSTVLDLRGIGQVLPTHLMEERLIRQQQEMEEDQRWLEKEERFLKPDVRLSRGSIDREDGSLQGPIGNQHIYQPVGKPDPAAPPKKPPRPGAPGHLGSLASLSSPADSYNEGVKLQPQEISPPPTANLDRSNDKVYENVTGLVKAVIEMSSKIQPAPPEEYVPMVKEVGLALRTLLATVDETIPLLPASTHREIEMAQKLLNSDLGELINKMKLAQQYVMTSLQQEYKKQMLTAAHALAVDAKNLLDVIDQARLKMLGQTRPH

[12] = tested on: Fibrinogen (Alexa647-labelled); test: fibrinogen binders on compound microarrays, profiling panel, artefact control for SMM control-protein annotation, biochemical, small-molecule microarray, 635/667 nm fluorescence (AID 1131); conditions: fibrinogen-A647 binding fluorescence, higher = more signal;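 note: z-score merges 667 nm fluorescence with per-spot signal-to-noise over triplicate slides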
[13] = molecular target: Follistatin (Homo sapiens) (UniProt P19883); test: follistatin binders on small-molecule microarrays, primary screen, biochemical, small-molecule microarray, 635/667 nm fluorescence (AID 1132); conditions: FST binding, 635 nm fluorescence, higher = more signal
Sequence of Follistatin (Homo sapiens) (P19883 whole entry, looked up): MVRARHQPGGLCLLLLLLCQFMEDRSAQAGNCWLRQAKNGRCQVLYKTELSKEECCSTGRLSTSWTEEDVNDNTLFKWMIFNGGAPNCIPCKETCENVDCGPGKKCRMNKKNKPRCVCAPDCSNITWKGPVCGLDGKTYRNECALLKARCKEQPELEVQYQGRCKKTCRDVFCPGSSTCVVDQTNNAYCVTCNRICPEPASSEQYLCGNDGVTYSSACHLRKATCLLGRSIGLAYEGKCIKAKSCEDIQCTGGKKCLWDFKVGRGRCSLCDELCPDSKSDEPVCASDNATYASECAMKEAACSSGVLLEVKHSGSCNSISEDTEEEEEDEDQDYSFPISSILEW

[14] = molecular target: Fibroblast growth factor 2 (Homo sapiens) (UniProt P09038); test: FGF2 binders on small-molecule microarrays, primary screen, biochemical, small-molecule microarray, 635/667 nm fluorescence (AID 1133); conditions: small-molecule microarray binding, FGF2, fluorescence 635/667; higher = more signal
Sequence of Fibroblast growth factor 2 (Homo sapiens) (P09038 whole entry, looked up): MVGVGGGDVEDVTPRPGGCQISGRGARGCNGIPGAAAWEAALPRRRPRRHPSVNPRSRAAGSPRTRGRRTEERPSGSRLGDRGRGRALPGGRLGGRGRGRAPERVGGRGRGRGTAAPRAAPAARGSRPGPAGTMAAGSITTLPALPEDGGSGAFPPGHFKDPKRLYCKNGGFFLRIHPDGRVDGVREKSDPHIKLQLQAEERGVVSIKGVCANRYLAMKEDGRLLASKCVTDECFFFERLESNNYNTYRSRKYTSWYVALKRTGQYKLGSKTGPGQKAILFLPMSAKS

[15] = mitochondrial membrane potential change in A549 cells, profiling panel, cell-based, JC-1 fluorescence, basal, 24 h, 100 nL (AID 1138); conditions: higher = more signal;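 note: A549 lung adenocarcinoma cells under basal conditions with no added stimulus; test concentration not given here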
Lefty1 = Lefty1 binders on small-molecule microarrays, primary screen, biochemical, small-molecule microarray, 635/667 nm fluorescence (AID 1139); conditions: small-molecule microarray binding, fluorescence 635/667; higher = more signal
[16] = tested on: wheat germ agglutinin (Triticum aestivum), Alexa647-labelled; test: wheat germ agglutinin binders on compound microarrays, profiling panel, artefact control for SMM control-protein annotation, biochemical, small-molecule microarray, 635/667 nm fluorescence (AID 1140); conditions: WGA-A647 binding, 635 nm fluorescence, higher = more signal;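 note: score merges 667 nm feature emission with signal to noise over triplicate slides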
[17] = molecular target: Luciferin 4-monooxygenase (Photinus pyralis) (UniProt P08659); test: firefly luciferase enzyme inhibitors, primary screen, biochemical, luminescence, purified enzyme, 2006 set (AID 1141); conditions: SteadyGlo luminescence, 30 min, higher = more signal, called active from +8 up or from −8 down;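 note: cell-free assay with purified firefly luciferase at 100 ng per well in PBS; test concentration not given here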
Sequence of Luciferin 4-monooxygenase (Photinus pyralis) (P08659 whole entry, looked up): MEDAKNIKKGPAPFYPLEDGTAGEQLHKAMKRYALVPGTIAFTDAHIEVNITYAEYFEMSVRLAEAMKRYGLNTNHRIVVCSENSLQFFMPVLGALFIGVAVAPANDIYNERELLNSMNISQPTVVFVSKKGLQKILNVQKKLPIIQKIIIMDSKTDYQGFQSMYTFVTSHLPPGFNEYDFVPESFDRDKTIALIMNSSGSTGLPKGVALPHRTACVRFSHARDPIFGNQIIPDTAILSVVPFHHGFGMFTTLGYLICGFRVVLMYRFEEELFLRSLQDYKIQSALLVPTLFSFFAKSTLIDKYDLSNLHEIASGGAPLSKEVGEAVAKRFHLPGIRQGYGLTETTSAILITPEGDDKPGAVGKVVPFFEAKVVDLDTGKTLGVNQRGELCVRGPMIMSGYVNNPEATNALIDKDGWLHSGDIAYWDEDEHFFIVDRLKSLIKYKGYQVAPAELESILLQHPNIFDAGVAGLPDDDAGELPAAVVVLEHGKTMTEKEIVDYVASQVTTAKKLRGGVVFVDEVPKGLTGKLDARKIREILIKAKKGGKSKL

SMILES | composite z-score (Albumin (Bos taurus)) | composite Z-score [1] | composite z-score [2] | composite z-score [3] | composite z-score [4] | composite z-score [5] | composite z-score [6] | composite z-score (Sam68 (KHDRBS1)) | composite z-score [7] | composite z-score [8] | composite z-score [9] | composite z-score [10] | composite z-score [11] | composite z-score [12] | composite z-score [13] | composite z-score [14] | z-score [15] | composite z-score (Lefty1) | composite z-score [16] | z-score [17]
COC(=O)[C@@]1(Cc2ccc(OC)cc2)[C@H]2c3cc(C(=O)N4CCCC4)n(Cc4ccc(O)c(OC)c4)c3C[C@H]2CN1C(=O)c1ccccc1 | 1.06 | 1.64 (inactive) | 1.18 | 0.437 | 0.845 | 3.32 | 1.09 | 0.535 | 0.114 | 0.988 | 2.89 | 0.926 | 0.264 | 0.724 | 0.379 | -0.1 | 1.44 | -0.304 | 1.11 | 1.62 (inactive)
C=C(CCCC)/C(=C/C[C@@H](OC(C)=O)c1ccc(OCCO)cc1)c1cnc2ccccc2c1 | 0.631 | -0.302 (inactive) | 0.0964 | -0.0942 | 0.718 | 0.696 | 0.35 | 1.28 | 0.963 | 0.555 | 1.42 | 0.974 | 0.153 | 0.539 | 1.12 | 0.502 | 1.49 | 0.856 | 0.773 | -1.81 (inactive)
COCCOC(=O)N1C(=O)[C@@]2(c3ccccc31)[C@H](c1ccccc1OCCO)N1[C@H](c3ccccc3)[C@H](c3ccccc3)OC(=O)[C@H]1[C@@H]2C(=O)N1CCN(c2ncccn2)CC1 | 0.493 | 1.6 (inactive) | -0.0345 | -0.0756 | 0.521 | 1.59 | 0.218 | 1.29 | 0.0792 | 1.11 | 1.22 | 1.15 | 0.1 | 0.64 | 0.755 | 0.385 | -1.21 | 0.962 | 1.1 | -0.388 (inactive)
CC(C)(C)OC(=O)CC[C@]1(C(=O)N2CCOCC2)N=C(c2ccc(OCCCO)cc2)O[C@H]1c1ccccc1N=[N+]=[N-] | 0.55 | 0.103 (inactive) | 0.133 | 0.119 | 0.743 | 2.36 | 0.947 | 1.28 | -0.135 | 0.973 | 2.82 | 1.27 | 0.566 | 0.946 | 1.18 | 0.449 | 2.26 | 0.146 | 1.02 | -9.23 (active)
COCCOC(=O)N1C(=O)[C@@]2(c3cc(C#CCC(C(=O)OC)C(=O)OC)ccc31)[C@H](c1ccccc1OCCO)N1[C@H](c3ccccc3)[C@H](c3ccccc3)OC(=O)[C@H]1[C@@H]2C(=O)NC[C@H](O)c1ccccc1 | -0.841 | 0.577 (inactive) | 0.164 | 0.0568 | 0.483 | 1.47 | 0.412 | 1.3 | 0.972 | 1.16 | 1.33 | 1.15 | 0.9 | 0.749 | 1.37 | 1.83 | -0.671 | 1.41 | 0.339 | -0.182 (inactive)
